Hit rate of the full screen: of about 5,500 compounds, about 2,000 (36%) were called active. Another 18% or so got no clear call; they are omitted. Rule as the data show it: active = normalized growth mostly below about 0.91 (no sharp cut-off); inconclusive = no clear call, values can overlap the other calls; inactive = mostly above about 0.92. This is one part of the list.
Assay: chemical genetic growth profiling, strain panel (AID 1159580);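 also: tested at 20 µM; growth read once vehicle control cultures reached saturation at 30 °C; 1 = growth at the plate median or of vehicle wells; lower values mean less growth of the strain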
Conditions: S. cerevisiae deletion strains, growth OD

Measured: normalized growth

C=C1C(=O)[C@]23[C@H](O)[C@H]1CC[C@H]2[C@@]12CO[C@]3(O)[C@H](O)[C@@H]1C(C)(C)CC[C@@H]2O
inactive: locus YAL021C, strain ccr4, stronger effect = lower value 1.02 | locus YAL026C, strain drs2, stronger effect = lower value 0.99 | locus YAL030W, strain snc1, stronger effect = lower value 1 | locus YBL061C, strain skt5, stronger effect = lower value 0.987 | locus YBR009C, strain hhf1, stronger effect = lower value 0.948 | locus YBR023C, strain chs3, stronger effect = lower value 0.991 | locus YBR171W, strain sec66, stronger effect = lower value 0.999 | locus YBR231C, strain swc5, stronger effect = lower value 1.01 | locus YBR279W, strain paf1, stronger effect = lower value 1 | locus YCL011C, strain gbp2, stronger effect = lower value 0.983 | locus YCL016C, strain dcc1, stronger effect = lower value 0.972 | locus YCL061C, strain MRC1, stronger effect = lower value 1 | locus YCL069W, strain vba3, stronger effect = lower value 0.995 | locus YCR088W, strain abp1, stronger effect = lower value 1 | locus YDL005C, strain med2, stronger effect = lower value 1.01 | locus YDL040C, strain nat1, stronger effect = lower value 0.993 | locus YDR001C, strain nth1, stronger effect = lower value 1 | locus YDR069C, strain doa4, stronger effect = lower value 1.04 | locus YDR137W, strain rgp1, stronger effect = lower value 0.99 | locus YDR159W, strain sac3, stronger effect = lower value 1 | locus YDR195W, strain ref2 1.03 | locus YDR297W, strain sur2, stronger effect = lower value 1 | locus YDR334W, strain swr1, stronger effect = lower value 0.994 | locus YDR335W, strain msn5, stronger effect = lower value 1 | locus YDR392W, strain spt3, stronger effect = lower value 0.883 | locus YEL003W, strain gim4, stronger effect = lower value 0.992 | locus YEL037C, strain rad23, stronger effect = lower value 1 | locus YEL061C, strain CIN8 (second series), stronger effect = lower value 1 | locus YER015W, strain faa2, stronger effect = lower value 0.982 | locus YER016W, strain bim1, stronger effect = lower value 1.01 | locus YER111C, strain swi4, stronger effect = lower value 0.999 | locus YER155C, strain BEM2 (second series), stronger effect = lower value 0.984 | locus YFR010W, strain ubp6, stronger effect = lower value 0.995 | locus YGL167C, strain pmr1, stronger effect = lower value 0.995 | locus YGL173C, strain kem1, stronger effect = lower value 1 | locus YGL227W, strain vid30, stronger effect = lower value 1 | locus YGL240W, strain doc1, stronger effect = lower value 1.02 | locus YGL253W, strain hxk2, stronger effect = lower value 1.02 | locus YHR013C, strain ard1, stronger effect = lower value 1.03 | locus YHR027C, strain rpn1, stronger effect = lower value 0.986 | locus YHR030C, strain SLT2, stronger effect = lower value 1.01 | locus YHR079C, strain IRE1, stronger effect = lower value 0.992 | locus YHR142W, strain chs7, stronger effect = lower value 1.01 | locus YJL092W, strain hpr5, stronger effect = lower value 1.02 | locus YJL095W, strain BCK1 (second series), stronger effect = lower value 0.99 | locus YJL095W, strain BCK1, stronger effect = lower value 0.974 | locus YJL115W, strain asf1, stronger effect = lower value 0.988 | locus YJL129C, strain trk1, stronger effect = lower value 1.03 | locus YJL154C, strain vps35, stronger effect = lower value 1.01 | locus YJL164C, strain tpk1, stronger effect = lower value 0.972 | locus YJL166W, strain qcr8, stronger effect = lower value 1.02 | locus YJL187C, strain SWE1, stronger effect = lower value 1.02 | locus YJR066W, strain TOR1, stronger effect = lower value 0.962 | locus YKL160W, strain elf1, stronger effect = lower value 1.04 | locus YKR026C, strain gcn3, stronger effect = lower value 0.994 | locus YKR091W, strain srl3, stronger effect = lower value 0.995 | locus YLL001W, strain dnm1, stronger effect = lower value 1 | locus YLL026W, stronger effect = lower value 0.992 | locus YLL041C, strain sdh2, stronger effect = lower value 0.991 | locus YLR027C, strain aat2, stronger effect = lower value 1 | locus YLR113W, strain HOG1, stronger effect = lower value 0.94 | locus YLR221C, strain rsa3, stronger effect = lower value 0.975 | locus YLR258W, strain gsy2, stronger effect = lower value 0.994 | locus YLR262C, strain YPT6 (second series), stronger effect = lower value 1.01 | locus YLR320W, strain mms22, stronger effect = lower value 1.01 | locus YLR342W, strain FKS1, stronger effect = lower value 1.01 | locus YLR357W, strain rsc2, stronger effect = lower value 0.999 | locus YLR370C, strain arc18, stronger effect = lower value 0.973 | locus YLR384C, strain iki3, stronger effect = lower value 0.993 | locus YML120C, strain ndi1, stronger effect = lower value 0.982 | locus YMR058W, strain fet3, stronger effect = lower value 1 | locus YMR125W, strain sto1, stronger effect = lower value 1.02 | locus YMR129W, stronger effect = lower value 0.997 | locus YMR205C, strain PFK2, stronger effect = lower value 1.02 | locus YMR231W, strain pep5, stronger effect = lower value 0.994 | locus YNL071W, strain lat1, stronger effect = lower value 1.01 | locus YNL183C, strain NPR1, stronger effect = lower value 0.95 | locus YNL209W, strain ssb2, stronger effect = lower value 0.993 | locus YNL248C, strain rpa49, stronger effect = lower value 1.06 | locus YNL322C, strain KRE1 (second series), stronger effect = lower value 0.994 | locus YNR049C, strain mso1, stronger effect = lower value 0.99 | locus YOR001W, strain rrp6, stronger effect = lower value 0.964 | locus YOR070C, strain gyp1, stronger effect = lower value 0.992 | locus YOR080W, strain dia2, stronger effect = lower value 0.998 | locus YOR083W, strain WHI5, stronger effect = lower value 1.02 | locus YOR106W, strain vam3, stronger effect = lower value 1.02 | locus YOR231W, strain MKK1, stronger effect = lower value 1.02 | locus YOR265W, strain rbl2, stronger effect = lower value 0.984 | locus YOR270C, strain vph1, stronger effect = lower value 1.04 | locus YOR290C, strain snf2, stronger effect = lower value 0.996 | locus YPL051W, strain arl3, stronger effect = lower value 1.04 | locus YPL078C, strain atp4, stronger effect = lower value 1.04 | locus YPL106C, strain sse1, stronger effect = lower value 0.981 | locus YPL240C, strain hsp82, stronger effect = lower value 0.975 | locus YPL256C, strain CLN2, stronger effect = lower value 0.984

From PubChem BioAssay AID1159580 (chemical genetic matrix, 2015)
